Autofluor counter: flagged as autofluorescent in microsphere protease counterscreen; 360,000 compounds, 3.1% hits; compound autofluorescence counterscreen, microsphere flow cytometry; active compounds read high; fluorescence intensity (concentration not given with the values); in the data active = fluorescence intensity above about 16000; inconclusive = no clear call, values can overlap the other calls
BoNT A protease: inhibitors of Botulinum neurotoxin A light chain protease; multiplex microsphere protease substrate cleavage, flow cytometry; inhibition, % at 10 µM; 360,000 compounds, 0.17% hits; also: plate controls were buffer without enzyme for full effect and enzyme alone for no effect
BoNT-F LC inh: BoNT F light chain protease inhibition. Multiplex microsphere protease cleavage assay, flow cytometry. inhibition, % at 10 µM. 360,000 compounds, 0.22% hits; in the data active = inhibition above about 35%, passing the limit was not always enough; inconclusive = no clear call, values can overlap the other calls; also: plate controls were buffer without enzyme for full effect and enzyme alone for no effect
Mtb FBA inh: inhibitors of M. tuberculosis fructose-bisphosphate aldolase; P9WQA3; purified M. tuberculosis FBA, fluorescence read-out; inhibition, % at 1 µM; 360,000 compounds, 2.3% hits; AID 588726; in the data active = inhibition above about 27%;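 also: 0% = vehicle and 100% = reference inhibitor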
Anthrax LF inh2: inhibitors of Bacillus anthracis lethal factor protease; AID 588501; 360,000 compounds, 0.12% hits; inhibition, % at 10 µM; P15917; multiplex microsphere protease cleavage assay, LF; also: plate controls were buffer without enzyme for full effect and enzyme alone for no effect
Target sequence (P15917 whole entry, looked up): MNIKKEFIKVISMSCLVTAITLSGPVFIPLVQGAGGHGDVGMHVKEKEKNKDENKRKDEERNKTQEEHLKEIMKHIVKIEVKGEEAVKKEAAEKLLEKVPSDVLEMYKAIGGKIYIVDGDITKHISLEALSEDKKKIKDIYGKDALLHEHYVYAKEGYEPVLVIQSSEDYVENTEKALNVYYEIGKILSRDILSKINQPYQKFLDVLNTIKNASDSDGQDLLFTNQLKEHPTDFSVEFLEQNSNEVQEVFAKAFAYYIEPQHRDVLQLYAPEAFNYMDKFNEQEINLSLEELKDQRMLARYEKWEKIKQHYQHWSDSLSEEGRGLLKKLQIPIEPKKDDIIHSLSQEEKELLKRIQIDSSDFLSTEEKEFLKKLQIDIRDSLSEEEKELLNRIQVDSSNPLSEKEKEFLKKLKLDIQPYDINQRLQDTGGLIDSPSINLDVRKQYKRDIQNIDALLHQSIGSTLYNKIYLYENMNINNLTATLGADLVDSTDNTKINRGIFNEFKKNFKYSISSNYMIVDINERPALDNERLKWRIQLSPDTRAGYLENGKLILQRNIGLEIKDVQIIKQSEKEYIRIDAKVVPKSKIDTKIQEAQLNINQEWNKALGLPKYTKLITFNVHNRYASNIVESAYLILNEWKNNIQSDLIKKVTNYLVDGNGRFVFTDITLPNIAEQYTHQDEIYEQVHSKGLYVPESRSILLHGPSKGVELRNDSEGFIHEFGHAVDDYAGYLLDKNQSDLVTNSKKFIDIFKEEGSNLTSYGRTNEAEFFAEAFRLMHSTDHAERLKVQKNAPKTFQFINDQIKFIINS
GDH-TPI inh: counter-screen for M. tuberculosis FBA inhibitors: GDH-TPI coupled enzymes; GDH-TPI coupled enzyme counterscreen, NADH absorbance; inhibition, % at 4.8 µM; 360,000 compounds, 1.2% hits; in the data active = inhibition above about 30%;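 also: 0% = DMSO wells and 100% = wells lacking the enzyme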
Numbers without * were called inactive. In the library only some 6.6% were active in any assay of this set; here they are far more common. Rule as the data show it, unless noted: active = inhibition above about 30%; inconclusive = no clear call, values can overlap the other calls; inactive = below that.

Screening O=C1CCCC2=C1C(c1ccc3c(c1)OCO3)c1c([nH]n(-c3ccccc3)c1=O)N2 (stereo unspecified) returned Autofluor counter 15767, BoNT A protease 1, BoNT-F LC inh 0, Mtb FBA inh -4, Anthrax LF inh2 -11 and GDH-TPI inh 37*.
For O=C(NCCc1nc2ccccc2[nH]1)/C(=C/c1ccco1)NC(=O)c1ccc(Br)o1 the results were Autofluor counter 2722, BoNT A protease 0, BoNT-F LC inh -4, Mtb FBA inh -2, Anthrax LF inh2 0 and GDH-TPI inh 33*.
CC(C)C[C@@H]1O[C@H](C(C)C)Cc2[nH][nH]c(=O)c21 was read as Autofluor counter 6182, BoNT A protease 0, BoNT-F LC inh -8 and Anthrax LF inh2 1.
Screening Cc1ccccc1NC(=O)NC1CCS(=O)(=O)C1 (stereo unspecified) returned Autofluor counter 3712, BoNT A protease 0, BoNT-F LC inh -4, Mtb FBA inh -1, Anthrax LF inh2 16 and GDH-TPI inh -3.
CN(C)CCNc1ncnc2oc(-c3ccccc3)c(-c3ccccc3)c12 was read as Autofluor counter 3931, BoNT A protease 0, BoNT-F LC inh 5, Mtb FBA inh 26, Anthrax LF inh2 -11 and GDH-TPI inh 0.
Screening O=C(COC(=O)[C@H](Cc1c[nH]c2ccccc12)NC(=O)c1ccc(Cl)cc1)Nc1ccc2c(c1)OCO2 returned Autofluor counter 21349*, BoNT A protease 3, BoNT-F LC inh 2, Mtb FBA inh -2, Anthrax LF inh2 -3 and GDH-TPI inh -1.
COc1ccc(C2=NOC3(CC(=O)N(c4ccc(C)cc4)C3=O)C2)c(OC)c1 (stereo unspecified) was read as Autofluor counter 22248*, BoNT A protease 2, BoNT-F LC inh 3, Mtb FBA inh 1, Anthrax LF inh2 1 and GDH-TPI inh 15.
`CCOC(=O)N1CCN(C(=O)COC(=O)c2cc(C)ccc2C)CC1` gave Autofluor counter 3058, BoNT A protease 0, BoNT-F LC inh 2, Mtb FBA inh 4, Anthrax LF inh2 -3 and GDH-TPI inh 2.
`COc1ccc(Oc2cn[nH]c2-c2ccc(O)cc2O)cc1` gave Autofluor counter 2561, BoNT A protease 1, BoNT-F LC inh 2, Mtb FBA inh 0, Anthrax LF inh2 1 and GDH-TPI inh 12.
For CCOC(=O)c1cnn2c(C(F)(F)F)cc(-c3cn(C)nc3C)nc12 the results were Autofluor counter 2941, BoNT A protease 0, BoNT-F LC inh 0, Mtb FBA inh 72*, Anthrax LF inh2 0 and GDH-TPI inh 21.
`O=C(NCCc1ccccc1)c1noc2c1CCCCC2` gave Autofluor counter 19823*, BoNT A protease 3, BoNT-F LC inh 0, Mtb FBA inh 1, Anthrax LF inh2 0 and GDH-TPI inh -6.
O=C1CSC(=Nc2cc(Cl)ccc2Cl)N1 was read as Autofluor counter 22505*, BoNT A protease 4, BoNT-F LC inh 2, Mtb FBA inh 0, Anthrax LF inh2 2 and GDH-TPI inh 5.
Screening COc1ccc(CNC(=O)C2CC(c3ccc(F)cc3)=NO2)cc1 (stereo unspecified) returned Autofluor counter 22739*, BoNT A protease 1, BoNT-F LC inh 2, Mtb FBA inh 1, Anthrax LF inh2 -1 and GDH-TPI inh -2.
For C=Cc1ncc(OC)c2c1[nH]c1ccccc12 the results were Autofluor counter 6054, BoNT A protease -1, BoNT-F LC inh -3, Mtb FBA inh 25, Anthrax LF inh2 -6 and GDH-TPI inh 11.
`COC(=O)c1cc(NC(=O)CSc2nncn2C)cc(C(=O)OC)c1` gave Autofluor counter 20871*, BoNT A protease -1, BoNT-F LC inh 1, Mtb FBA inh -3, Anthrax LF inh2 -2 and GDH-TPI inh -2.
Screening CCOC(=O)c1sc(NC(=O)c2ccc(S(=O)(=O)N3CCOCC3)cc2)cc1C returned Autofluor counter 3543, BoNT A protease -1, BoNT-F LC inh -3, Mtb FBA inh -1, Anthrax LF inh2 0 and GDH-TPI inh 11.
`CCOCCc1nn2c(=O)cc(CSCC(=O)Nc3cc(C)cc(C)c3)nc2s1` gave Autofluor counter 5856, BoNT A protease 0, BoNT-F LC inh 0, Mtb FBA inh 1, Anthrax LF inh2 -2 and GDH-TPI inh 1.
COc1ccc(CCn2c(=N)c(C(=O)NCc3ccco3)cc3c(=O)n4ccccc4nc32)cc1OC was read as Autofluor counter 4603, BoNT A protease 0, BoNT-F LC inh -8, Mtb FBA inh 5, Anthrax LF inh2 3 and GDH-TPI inh 16.
CS(=O)(=O)Nc1ccc(C2=NN(S(C)(=O)=O)C(c3ccc4c(c3)OCO4)C2)cc1 (stereo unspecified) was read as Autofluor counter 4874, BoNT A protease 4, BoNT-F LC inh -36, Mtb FBA inh 141*, Anthrax LF inh2 -4 and GDH-TPI inh 12.
For CCOc1ccccc1N1CC(C(=O)N(CC)CC(=O)Nc2ccc3c(c2)OCCO3)CC1=O (stereo unspecified) the results were Autofluor counter 4577, BoNT A protease 4, BoNT-F LC inh 7, Mtb FBA inh 6, Anthrax LF inh2 6 and GDH-TPI inh -1.
COC(=O)c1ccc(OC(=O)C2CC(=O)N(c3cccc(C)c3)C2)cc1 (stereo unspecified) was read as Autofluor counter 16757*, BoNT A protease inconclusive, BoNT-F LC inh -3, Mtb FBA inh 0, Anthrax LF inh2 -3 and GDH-TPI inh 11.
Screening Cc1cccc(C)c1-n1c(C)cc(/C=N/NC(=O)c2ccncc2)c1C returned Autofluor counter 22105*, BoNT A protease 2, BoNT-F LC inh 2, Mtb FBA inh 2, Anthrax LF inh2 -2 and GDH-TPI inh 20.
`CC(=O)Nc1ccc(Nc2ncnc3c2cnn3-c2ccc(C)cc2C)cc1` gave Autofluor counter inconclusive, BoNT A protease 1, BoNT-F LC inh inconclusive, Mtb FBA inh 4, Anthrax LF inh2 inconclusive and GDH-TPI inh 23.
`CCN1C[C@@H]2[C@@H]3C(=O)N(Cc4ccccc4)C(=O)[C@@H]3[C@](CC)(C1=O)N2C(=O)c1ccc(F)cc1` gave Autofluor counter 4069, BoNT A protease 0, BoNT-F LC inh -5, Mtb FBA inh 0, Anthrax LF inh2 2 and GDH-TPI inh 0.
Screening COC(=O)c1sc(=S)n(Cc2ccccc2)c1C returned Mtb FBA inh 5 and GDH-TPI inh 46*.
CCCCNC(=O)/C(=C/c1ccccc1)NC(C)=O was read as Autofluor counter 1937, BoNT A protease -2, BoNT-F LC inh -14, Mtb FBA inh 0, Anthrax LF inh2 1 and GDH-TPI inh 5.
For Cc1ccc(C(=O)Nc2sc3c(c2C(=O)O)CCCC3)o1 the results were Autofluor counter 5246, BoNT A protease 1, BoNT-F LC inh 3, Mtb FBA inh 14, Anthrax LF inh2 -2 and GDH-TPI inh 36*.
`S=C(Nc1ccc(Cl)cc1)N1CCN(C2CCCCC2)CC1` gave Autofluor counter 21880*, BoNT A protease 1, BoNT-F LC inh 0, Mtb FBA inh 1, Anthrax LF inh2 0 and GDH-TPI inh 3.
Screening CN(C)c1ccc(-c2csc(C(C)(O)c3ccc(F)c(F)c3)n2)cc1 (stereo unspecified) returned Autofluor counter 3198, BoNT A protease 0, BoNT-F LC inh -3, Mtb FBA inh -4, Anthrax LF inh2 0 and GDH-TPI inh 7.
Screening N#Cc1nc(-c2ccccc2)oc1N1CCCCC1 returned Autofluor counter 8227, BoNT A protease -1, BoNT-F LC inh -4, Mtb FBA inh active, Anthrax LF inh2 -5 and GDH-TPI inh 23.

Screening data: PubChem BioAssay, several laboratories
